Compound activity as filed in PubChem BioAssay.
The list is not random: actives were taken first. Their share in the collection is about 3.5%.
TEAD-YAP block: TEAD-YAP interaction inhibition; HEK-TIYL cells, TEAD-Gal4/YAP UAS-luciferase luminescence; inhibition, % at 9.12 µM; 1.4% of 640,000 active; in the data active means inhibition above about 32%
FBW7 activator: human FBW7 E3 ligase activation, primary screen. Q969H0. AlphaScreen FBW7–phospho-cyclin E peptide binding, activator screen. normalized activity (activation), % at 26.1 µM. 0.13% of 650,000 active. AID 1259310; in the data active means normalized activity above about 1.9%;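 further: purified mutant Fbw7 with reduced substrate affinity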
Target sequence (Q969H0 whole entry, looked up): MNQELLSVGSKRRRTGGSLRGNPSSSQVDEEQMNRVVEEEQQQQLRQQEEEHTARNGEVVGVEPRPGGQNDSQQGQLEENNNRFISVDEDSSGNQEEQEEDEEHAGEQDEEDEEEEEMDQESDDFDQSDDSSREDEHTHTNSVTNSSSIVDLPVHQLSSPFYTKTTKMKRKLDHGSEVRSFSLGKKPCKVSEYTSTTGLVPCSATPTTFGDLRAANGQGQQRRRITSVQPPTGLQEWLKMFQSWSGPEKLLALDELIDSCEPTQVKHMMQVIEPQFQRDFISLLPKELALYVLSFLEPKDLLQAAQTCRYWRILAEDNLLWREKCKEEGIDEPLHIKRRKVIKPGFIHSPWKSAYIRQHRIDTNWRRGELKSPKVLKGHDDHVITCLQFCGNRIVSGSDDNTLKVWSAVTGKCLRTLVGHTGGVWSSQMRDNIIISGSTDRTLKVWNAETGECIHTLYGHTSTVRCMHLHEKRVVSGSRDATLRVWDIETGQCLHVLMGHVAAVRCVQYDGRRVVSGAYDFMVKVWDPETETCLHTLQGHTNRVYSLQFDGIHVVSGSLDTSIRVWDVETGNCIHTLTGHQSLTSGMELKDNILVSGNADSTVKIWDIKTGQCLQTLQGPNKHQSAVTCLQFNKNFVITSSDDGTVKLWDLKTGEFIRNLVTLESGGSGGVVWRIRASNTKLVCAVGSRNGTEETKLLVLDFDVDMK
MITF inh: inhibitors of human MITF; O75030; 0.91% of 650,000 active; AlphaScreen MITF homodimerization, bead proximity signal; inhibition, % at 2.6 µM; in the data active means inhibition above about 50%
GPR151 ag: human GPR151 activation. PathHunter beta-arrestin GPR151 cells, luminescence. 1% of 650,000 active. activation, % at 11.2 µM; in the data active means activation above about 4.9%
MITF inh conf: confirmation of human MITF inhibitors; inhibition, % at 2.6 µM; shares compounds with MITF inh; AlphaScreen MITF homodimerization, biotin/His-MITF beads; AID 1259372; 16% of 4,700 active;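 active means inhibition above a cutoff derived from the DMSO control wells, cut at about 28% in these data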;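 further: inhibitors lower the bead chemiluminescence by keeping MITF from dimerizing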
AS interf DR: AlphaScreen optical interference, dose response counter-screen; shares compounds with MITF inh; AlphaScreen optical interference counterscreen, cell-free; IC50, µM; 6% of 480 active; AID 1259373; call rule not given here
AlphaScreen intf2: optically interferes with AlphaScreen signal; shares compounds with MITF inh; LysRS AlphaScreen counterscreen, signal interference, triplicate; inhibition, % at 2.6 µM; 7.6% of 4,700 active; AID 1259376;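 active means inhibition above a cutoff derived from the DMSO control wells, cut at about 30% in these data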
Numbers stand for hits; i = inactive; nt = not tested or not shown.

SMILES	TEAD-YAP block	FBW7 activator	MITF inh	GPR151 ag	MITF inh conf	AlphaScreen intf2	others
O=C(C1CCN(Cc2nc3ccccc3[nH]2)CC1)N1CCN(c2ccc(F)cc2)CC1	i	i	58	i	i	i
CCCCC(=O)Nc1c2c(nc3c1CCC3)CCCC2	i	i	i	i	nt	nt
Cc1ccc2nc(C3CCN(S(=O)(=O)c4ccc5c(c4)OCCO5)CC3)[nH]c2c1	i	i	66	i	i	i
CCN(CC(=O)Nc1ccc(Br)cc1)C(=O)COc1ccccc1OC	i	i	i	i	nt	nt
Cc1cccc(C(=O)N2CCN(c3oc(-c4ccc(Cl)cc4)nc3C#N)CC2)c1	i	i	75	i	i	i
Brc1cccc(OCCCn2ccnc2)c1	i	i	65.0	i	i	i
CCC(C)NCCOCCOc1ccc(OC)cc1 (stereo unspecified)	i	i	84	i	i	i
O=C(NCc1cccc(Oc2ccc(F)cc2)c1)c1ccco1	i	i	i	i	nt	nt
CCCNC(=O)c1ccc(CN(c2ccccc2)S(C)(=O)=O)cc1	i	i	i	i	nt	nt
COc1ccccc1C(=O)Nc1ccc(C2(C#N)CCCC2)cc1	i	i	65	i	i	i
O=C(Cc1ccc(Br)cc1)Nc1ncc([N+](=O)[O-])s1	i	i	i	i	nt	nt
COc1cccc2cc(C(=O)Nc3cccc(NC(=O)c4ccccn4)c3)c(=O)oc12	i	i	i	i	nt	nt
COc1ccc(NC(=O)c2ccc(N3C(=O)c4cccc([N+](=O)[O-])c4C3=O)cc2)cc1	i	i	i	i	nt	nt
CC(C)CNC(=O)c1ccc(N2CC3CC(C2)c2cccc(=O)n2C3)c(NC(=O)c2ccc3oc(-c4cccnc4)nc3c2)c1 (stereo unspecified)	i	i	i	i	nt	nt
CCOc1cccc(N2C(=O)CC(N3CCN(c4ccc(OC)cc4)CC3)C2=O)c1 (stereo unspecified)	i	i	i	i	nt	nt
COc1ccc(OC)c(CN2CCN(Cc3cccnc3)CC2)c1	i	i	82	i	i	i
Cc1ccc2c(c1)c(=O)c1ccccc1n2CC(=O)Nc1ccc(F)cc1F	i	i	77	i	i	i
COC(=O)C1(Cc2ccccc2)NC(c2cccs2)C2C(=O)N(C)C(=O)C21 (stereo unspecified)	i	i	i	i	nt	nt
CC(=O)N(C1=C(N2CCCC2)C(=O)c2ccccc2C1=O)c1ccc(F)c(F)c1	i	i	i	i	nt	nt
CCCCn1c(CNC(=O)COc2ccc(Cl)cc2)nnc1SC(C)C(=O)Nc1sc2c(c1C(=O)OCC)CCC2 (stereo unspecified)	i	i	i	i	nt	nt
O=C(CN1CCN(Cc2ccccc2)CC1)Nc1ccc(C(=O)N2CCCCC2)cc1	i	i	65.4	i	i	i
Brc1c(OCCn2ccnc2)ccc2ccccc12	i	i	57	i	i	i
Cc1cc2ncn(Cc3noc(-c4ccco4)n3)c2cc1C	i	i	55.0	i	33.2	i	AS interf DR=i
CCc1ccc(OCCS(=O)(=O)Nc2nc(C)c(C)s2)cc1	i	i	i	i	nt	nt
CCOc1ccc(-c2ccc(NC(=O)c3c(OC)cccc3OC)cc2)nn1	i	i	99	i	i	i
SMILES	TEAD-YAP block	FBW7 activator	MITF inh	GPR151 ag	MITF inh conf	AlphaScreen intf2	others
CCc1nnc(NC(=O)Cc2cccc3ccccc23)s1	i	i	i	i	nt	nt
O=C(c1ccco1)N1CCN(C2CCN(Cc3ccccc3)CC2)CC1	i	i	59.9	i	i	i
COc1cc(CN2CCN(CCO)CC2)cc(Br)c1O	i	i	67	i	i	i
CCC(C)NCCOCCOc1ccc(I)cc1 (stereo unspecified)	i	i	55	i	i	i
Cc1ccc2nc(N3CCC(NCCc4ccccc4F)CC3)nc(C)c2c1	i	i	73	i	i	i
COc1cc(CC(=O)N(CC2CCCO2)c2nc3ccccc3s2)cc(OC)c1OC (stereo unspecified)	i	i	i	i	nt	nt
CN1CCC(NCc2ccccc2C(F)(F)F)CC1	i	i	i	i	nt	nt
COc1ccc(-c2[nH]nc3nc(-c4cc(OC)c(O)c(OC)c4)cc(C(=O)O)c23)cc1	i	i	70	i	i	i
CCC1CN(CC(=O)NCc2nc3c(s2)CCCC3)Cc2cc(OC)ccc2O1 (stereo unspecified)	i	i	i	i	nt	nt
CCCS(=O)(=O)N1CCN(Cc2ccc(OC)c(OC)c2)CC1	i	i	53	i	i	i
CCOc1ccccc1C(=O)N/N=C/c1cccc(OC)c1O	i	i	i	i	nt	nt
CN(C)CC(C)(C)CNCC(=O)Nc1ccc2c(c1)OC(F)(F)O2	i	i	56	i	i	i
O=C(/C=C/c1ccc(-c2cccc(C(F)(F)F)c2)o1)c1ccco1	i	i	78	i	70	i	AS interf DR=i
COc1ccc(CN2CCN(CC3CC=CCC3)CC2)cc1OC (stereo unspecified)	i	i	61	i	i	i
CN1C(=O)c2ccccc2C(C(=O)NCCCN2CCCCCC2)C1c1cccs1 (stereo unspecified)	i	i	i	i	nt	nt
COc1ccc(/C=C2\SC(=N)N(C)C2=O)cc1OC	i	i	i	i	nt	nt
Cc1ccc(C(=O)N/N=C/c2ccc([N+](=O)[O-])s2)cc1	i	i	i	i	nt	nt
O=[N+]([O-])c1ccccc1OCCOCCn1cnc2ccccc21	i	i	88.3	i	i	i
COC(=O)c1ccccc1NC(=O)NNC(=O)c1cc2ccccc2cc1O	i	i	i	i	nt	nt
CCOC(=O)C(=O)Nc1nnc(C(C)C)s1	i	i	i	i	nt	nt
O=C(NC(Cc1c[nH]c2ccccc12)C(=O)Nc1ccccc1)Oc1ccccc1 (stereo unspecified)	i	i	i	i	nt	nt
Cc1cccc(CN2CCN(CCCc3ccccc3)CC2)c1	i	i	69	i	i	i
COc1ccc(CNC(=O)CN(C)Cc2ccc(C(C)(C)C)cc2)cc1	i	i	74.4	i	i	i
COc1cccc(C(=O)N2CCN(Cc3ccccn3)CC2)c1	i	i	92	i	i	i
COc1ccccc1CNC(=O)C1CCC(Cn2c(=S)[nH]c3ccccc3c2=O)CC1 (stereo unspecified)	i	i	52.7	i	i	i
SMILES	TEAD-YAP block	FBW7 activator	MITF inh	GPR151 ag	MITF inh conf	AlphaScreen intf2	others
Cc1cccc(C)c1NC(=O)CSc1nnc(NC(=O)C(C)(C)C)s1	i	i	i	i	nt	nt
CC(C)C(NC(=O)c1ccoc1)c1nnc2n1CCN(Cc1cc3ccccc3[nH]1)CC2 (stereo unspecified)	i	i	69.1	i	i	i
CCOC(=O)c1c(NC(=O)COc2ccc(C(C)(C)CC(C)(C)C)cc2)sc(C(C)=O)c1C	i	i	i	i	nt	nt
CCC(C)(C)c1ccc(OCCN2CCNCC2)c(Cl)c1	i	i	61	i	i	i
CCOC(=O)C1=C(O)/C(=C/c2ccc(Cl)cc2)SC1=Nc1ccc([N+](=O)[O-])cc1	i	i	i	i	nt	nt
O=C(OCc1ccccc1)N1CCN2C(=O)[C@H]3CCCN3C(=O)[C@H]2C1	i	i	i	i	nt	nt
CC(C)c1cccc(OCCOCCNCCN)c1	i	i	51	i	i	i
COc1cccc(CN2CCN(Cc3ccc(C(F)(F)F)cc3)CC2)c1	i	i	81	i	i	i
CCC(=O)NC(=S)NNC(=O)c1ccccc1O	i	i	63	i	i	69
